Only some compounds are listed: those with a hit (about 3.4% of all), similar ones and a draw of the others.
ADAM17 inh: ADAM17 inhibition, QFRET primary screen. P78536. recombinant ADAM17, EDANS/DABCYL FRET peptide cleavage. inhibition, % at 6.95 µM. actives 0.83% (n = 370,000). AID 720648;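 active = inhibition above the mean of compounds lying between control limits plus 3 SD, set per campaign, cut at about 8.5% in these data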;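 also: 0% = DMSO-only wells as the low control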
ADAM10 inh: ADAM10 inhibition, QFRET primary screen; O14672; recombinant ADAM10, EDANS/DABCYL FRET peptide cleavage, 3 h; inhibition, % at 7 µM; actives 0.62% (n = 370,000); AID 720582;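 active = inhibition above a per-campaign cutoff equal to the mean of compounds falling between control-based bounds plus 3 SD, cut at about 20% in these data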;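 also: 0% = DMSO wells while the 100% control is not disclosed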
HGIII-sPLA2 inh: Inhibits HGIII-sPLA2 liposome hydrolysis, primary screen. QFRET BODIPY PC-A2 liposome hydrolysis, fluorescence. inhibition, % at 12.2 µM. actives 0.56% (n = 370,000). AID 743126;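 active = inhibition above mean plus 3 SD of compounds lying within the high and low control bounds, cut at about 19% in these data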;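 also: 0% = median of test compound wells and 100% = no enzyme DMSO wells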
NRP1-CendR mod: modulators of CendR peptide binding to human neuropilin-1. actives 0.85% (n = 360,000). inhibition, % at 25 µM. O14786. FAM-RPARPAR peptide binding to NRP-1, fluorescence polarization;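 active = inhibition or corrected inhibition above about 18%, plus a signal ratio from 0.5 to 1.5, limit read from the data, passing the limit was not always enough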
proKLK7 act: activates the human kallikrein-7 zymogen | activation, % at 7 µM | purified proKLK7, EDANS-DABCYL substrate fluorescence; 100% is mature enzyme control, 0% vehicle | actives 0.9% (n = 370,000);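 active = activation above the mean of all tested compounds plus 3 SD, computed per campaign excluding outliers beyond control limits, cut at about 13% in these data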
KLK7 act conf: proKLK7 activation, confirmation; shares compounds with proKLK7 act; purified proKLK7, EDANS-DABCYL substrate fluorescence; scaled: vehicle 0, mature enzyme 100; activation, % at 7 µM; actives 68% (n = 3,200);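 active = activation, as change over the incubation, above the mean of all tested compounds plus 3 SD, cut at about 13% in these data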
EDANS interfere: optically interferes with EDANS-DABCYL signal, flagging KLK7 hits; AID 686952; actives 80% (n = 3,200); shares compounds with proKLK7 act; activation, % at 7 µM; EDANS-DABCYL substrate fluorescence interference, no enzyme, 4 h; solvent 0%, active enzyme control 100%;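 active = activation above the all-compound mean plus 3 SD, ignoring values outside control-based bounds, cut at about 4.8% in these data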;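 also: value is the 4 h activation minus the activation read at time zero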
EDANS interf: counter-screen for kallikrein-7 activators: EDANS-DABCYL interference, dose response | shares compounds with proKLK7 act | EDANS-DABCYL peptide fluorescence interference, no enzyme | EC50, µM | actives 20% (n = 250) | AID 720493;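 active = compounds that raise the fluorescence signal in this interference counterscreen, with EC50 at or below 10 µM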;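 also: intact quenched peptide substrate alone read at 355 nm excitation and 520 nm emission; signal is fluorescence gain from T0 to T4 after four hours at room temperature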
Active calls of the source: *; i = inactive; . = not tested or not shown.

SMILES	ADAM17 inh	ADAM10 inh	HGIII-sPLA2 inh	NRP1-CendR mod	proKLK7 act	KLK7 act conf	EDANS interfere	others
CC(=O)c1ccc(-c2ccc(C(=O)NC3CC(C)(C)NC(C)(C)C3)o2)cc1	i	i	15	-6	34*	18*	24*
O=C(CN1c2cccc3cccc(c23)S1(=O)=O)N1CCCCC1	-80	-295	5	-13	15*	12	13*
O=C1/C(=C/c2cccc([N+](=O)[O-])c2)Oc2cc(O)ccc21	-2	-14	12	-8	0	.	.
O=C(NCc1ccc(F)cc1)c1noc2c1CCCC2	.	.	.	-7	.	.	.
C=CCN(CC=C)c1nc2ccccc2nc1C(C#N)C(=O)OCCOC (stereo not given)	-415	i	-13	-21	43*	20*	18*
CN(C(=O)C1CCOC1)c1nnc(-c2ccccn2)s1 (stereo not given)	-31	-89	5	-4	41*	50*	48*
Cc1nc2nc(-c3ccc(Cl)cc3)cn2nc1C	-252	i	7	-19	53*	75*	79*
CN(C)C(=O)C[C@H]1CC[C@H]2[C@H](COc3ccc(NC(=O)C4CC4)cc3C(=O)N2C)O1	-2	-3	0	.	0	.	.
COc1ccc(NC(=O)CNC(=O)CC23CC4CC(CC(C4)C2)C3)c(OC)c1	-2	3	7	-1	0	.	.
O=C(NC1CCC(O)CC1)c1cc(-c2ccco2)nc2ccccc12 (stereo not given)	i	i	2	12	28*	13*	11*	EDANS interf=>70
NC(=O)c1ncn([C@@H]2O[C@H](C(=O)N3CCCN(Cc4ccccc4F)CC3)[C@@H](O)[C@H]2O)n1	-1	-3	-3	.	-1	.	.
Cc1c(-c2cccc(NC(=O)c3ccco3)c2)nc2ncccn12	i	i	-2	-6	91*	69*	81*
Cc1ccc(CNC(=O)CSc2nc3n[nH]c(C)c3c(=N)n2-c2cccc(C)c2)cc1	-7	-29	-6	-13	13*	28*	27*
COc1ccc(OC)c(/C=N/NC2=NS(=O)(=O)c3ccccc32)c1	-6	-19	3	0	51*	52*	46*
COc1ccc(CNC(=O)c2ccc3c(c2)N(C)CCS3)cc1	i	i	4	-1	35*	8	33*
CCc1c(C)c2ccc(O)c(CN3CCCC3)c2oc1=O	i	i	-9	1	38*	59*	63*
COc1cc(-c2ccc3oc(-c4ccsc4)c(C#CC4(O)CCCCC4)c3c2)cc(OC)c1OC	-110	-329	2	3	13*	10	9.6*
Cc1c(C)c2ccc(O)c(CN3CCCC3)c2oc1=O	i	i	-12	1	61*	64*	66*
CCOC(=O)C1=C(CSc2nc(-c3ccccc3)ccc2C#N)OC(N)=C(C#N)C1c1ccccc1 (stereo not given)	-160	-492	-31	-108	470*	585*	566*
O=C1CN(C(=O)CSc2nc3cc(Cl)ccc3c(=O)n2Cc2ccccc2)c2ccccc2N1	-5	7	10	-4	0	.	.
COc1ccc2c(c1)CCC1(C)CC(=O)C(Br)=C21 (stereo not given)	i	i	8	-3	124*	71*	76*
CCOc1ccc(CCN2CN(C3CCCCC3)CNC2=S)cc1OCC	0	0	18	4	-1	.	.
O=C(O)CCCNC(=O)CC1S/C(=N/N=C/c2ccccc2O)NC1=O (stereo not given)	-15	-48	-2	1	25*	27*	34*
Cc1ccc2[nH]c(=O)c(CN(Cc3nnnn3C3CCCC3)C3CCCCC3)cc2c1	-37	-121	9	-3	1	.	.
Cn1c(=O)c(=O)n(C)c2cc(S(=O)(=O)N3CCN(CCO)CC3)ccc21	-3	-16	1	.	-1	.	.
SMILES	ADAM17 inh	ADAM10 inh	HGIII-sPLA2 inh	NRP1-CendR mod	proKLK7 act	KLK7 act conf	EDANS interfere	others
C#CCOCCOCCOCCNc1nc(N2CCN(C(=O)CCCCCCCCCCNC(=O)[C@H](CCCCN)n3cc(C)nn3)CC2)nc(N2CCN(C(=O)CCCCCCCCCCNC(=O)[C@@H]([C@H](C)O)n3cc(C)nn3)CC2)n1	.	.	.	1	.	.	.
COc1ccc(/C=C(/CC(=O)NCc2ccc(Cl)cc2)c2nc3ccccc3s2)cc1	-1	-5	-19	-5	28*	68*	57*	EDANS interf=2.4*
Cc1ccc2nc3ccc(N4CCCCCCC4)nn3c(=O)c2c1	-8	-14	-2	4	2	.	.
COc1cccc(C2C=C(c3ccc(OC)cc3OC)Nc3nnnn32)c1 (stereo not given)	.	.	.	8	.	.	.
Cc1ccc(NC(=O)COc2ccc(N(C)S(=O)(=O)c3ccc(F)cc3)cc2)cc1	5	4	-15	10	-1	.	.
CS(=O)(=O)N1CCN(C(=O)c2cc(-c3cccs3)nc3ccccc23)CC1	-360	i	-7	-14	13*	16*	23*
CCOc1ccccc1NC(=O)CSc1nc(=O)n(CCCN2CCOCC2)c2c1CCC2	-5	-15	13	-1	-1	.	.
CCOC(=O)C1=C(CSc2nc(-c3ccccc3)ccc2C#N)OC(N)=C(C#N)C1c1cccnc1 (stereo not given)	-186	i	-24	-110	382*	384*	347*
Cn1c(=O)c2cc(NC(=O)NCc3ccc(F)cc3)ccc2n1C/C=C/c1ccccc1	-112	-435	-6	-11	-6	.	.
Cc1ccccc1C1N=C2Oc3ccccc3C=C2C(=O)N1 (stereo not given)	-30	-134	-1	1	35*	72*	73*
CSCCC(C(=O)NCc1cccs1)N1C(=O)c2ccccc2C1=O (stereo not given)	0	2	-3	-4	0	.	.
CO[C@H]([C@H](C)/C=C/N(C)C=O)[C@@H](C)C(O)CC[C@H](C)[C@H](O)[C@H](C)[C@H]1OC(=O)/C=C/C(C)=C/C[C@H](O)C[C@@H]2C=CC[C@@H](C[C@H](OC)[C@@]3(CO3)[C@@H](OC)C[C@@H](OC)[C@@H]1C)O2 (stereo not given in full)	-5	3	-16	.	.	.	.
COc1ccccc1Oc1c(C)oc2c(CN(C)C)c(O)ccc2c1=O	i	i	1	-8	51*	66*	71*
COCCCNC(=O)/C(C#N)=C/c1c(N2CCN(C)CC2)nc2ccccn2c1=O	-331	i	-1	0	17*	10	12*
CCn1c2ccccc2c2cc(NC(=O)CN3CCCC3)ccc21	-4	-8	1	3	82*	-1	-1
CNC(=S)N1CCN(c2c(F)cc3c(=O)c(C(=O)O)cn(C4CC4)c3c2OC)CC1C (stereo not given)	-12	-61	5	-6	-1	.	.
COc1ccc(CNC(=O)CSc2nc3c([nH]2)c(=O)n(C)c(=O)n3C)cc1	-5	-7	11	.	1	.	.
COc1ccc(N2CCN(C(=O)COCc3cc(-c4ccc5c(c4)OCO5)on3)CC2)cc1	-7	-2	6	4	0	.	.

Assay outcomes as filed in PubChem.
